Source: PubChem BioAssay
miR-122 inh = activators of miR-122 sensor in Huh7 cells; Huh7 psiCHECK-miR122 Renilla luciferase sensor, 48 h; activation, % at 12.5 µM; 340,000 compounds, 0.14% hits;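 active = mean activation of 30% or more, with every replicate also reaching 30%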;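 also: 0% = median of neutral control wells and 100% = median of positive control wells; higher luciferase signal means stronger suppression of miR-122 activity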
Active calls of the source: *. Many of the other results were omitted from the sample, so hits are more common in it than they were.

SMILES	miR-122 inh
COc1cnc(-c2ccccn2)nc1Sc1ccccc1Cl	39*
COc1ccc(C#Cc2ccc3c(c2)O[C@H](CN(C)C(=O)CN2CCOCC2)[C@@H](C)CN([C@@H](C)CO)S3(=O)=O)cc1	43*
CNC(=O)C[C@@H]1CC[C@@H]2[C@H](COc3ccc(NC(=O)Nc4cccc(C)c4)cc3C(=O)N2C)O1	47*
C[C@H]1CN([C@@H](C)CO)S(=O)(=O)c2ccc(Br)cc2O[C@H]1CN(C)CC1CCOCC1	-2
C[C@@H]1CN([C@H](C)CO)C(=O)c2cccc(NC(=O)c3ccc(-c4nccs4)cc3)c2O[C@@H]1CN(C)Cc1ccc(C(=O)Nc2ccccc2N)cc1	-203
CC(C)CC#Cc1ccc2c(c1)O[C@@H](CN(C)C(=O)NC1CCCC1)[C@H](C)CN([C@@H](C)CO)S2(=O)=O	-15
C[C@H](CO)N1C[C@H](C)[C@@H](CN(C)C(=O)Nc2cccc(F)c2)Oc2cc(/C=C/c3ccccc3)ccc2S1(=O)=O	-16
C[C@@H]1CN([C@@H](C)CO)C(=O)c2cc(C#Cc3ccc(F)cc3)cnc2O[C@@H]1CN(C)C(=O)c1ccccc1F	10
C[C@H](CO)N1C[C@H](C)[C@@H](CN(C)C(=O)C2CCCCC2)Oc2ncc(-c3ccccc3F)cc2C1=O	1
CCCCNc1cc(C)nc(NCc2ccccc2)n1	41*
CC(C)CC#Cc1cnc2c(c1)C(=O)N([C@H](C)CO)C[C@@H](C)[C@H](CN(C)C(=O)Nc1ccccc1F)O2	-14
CCC(=O)Nc1ccc2c(c1)OC[C@H](C)N(C(=O)CN1CCOCC1)C[C@@H](C)[C@@H](OC)CN(C)C2=O	0
CO[C@H]1CN(C)C(=O)c2cc(NC(=O)Cc3ccccc3)ccc2OC[C@@H](C)N(C)C[C@@H]1C	1
C[C@H]1CN([C@@H](C)CO)S(=O)(=O)c2ccc(-c3cccc(C#N)c3)cc2O[C@H]1CN(C)Cc1ccccn1	6
CCCCCCNS(=O)(=O)c1ccc(Cl)s1	-209
COc1ccc(C#Cc2cnc3c(c2)C(=O)N([C@@H](C)CO)C[C@@H](C)[C@H](CN(C)CC2CCCC2)O3)cc1	7
NC1=NC[C@@H](CC2CCCCC2)N1CCc1cc(C(F)(F)F)cc(C(F)(F)F)c1	35*
CCCNC(=O)N(C)C[C@@H]1Oc2ncc(C#CCC3CCCC3)cc2C(=O)N([C@H](C)CO)C[C@@H]1C	7
C[C@@H]1CN([C@H](C)CO)C(=O)c2cc(Br)cnc2O[C@@H]1CN(C)Cc1cccc(F)c1	3
C[C@@H]1CN([C@H](C)CO)C(=O)c2cc(C3=CCCCC3)cnc2O[C@H]1CN(C)Cc1ccccc1C(=O)O	-16
CCCC#Cc1cnc2c(c1)C(=O)N([C@@H](C)CO)C[C@H](C)[C@@H](CN(C)C(=O)C1CC1)O2	5
COc1ccc(NC(=O)N(C)C[C@H]2Oc3ncc(C4=CCCC4)cc3C(=O)N([C@H](C)CO)C[C@@H]2C)cc1	5
COCC#Cc1ccc2c(c1)O[C@@H](CN(C)C(=O)COC)[C@@H](C)CN([C@@H](C)CO)S2(=O)=O	0
Cc1ccc(S(=O)(=O)N/N=C/c2ccc(OCC(=O)Nc3ccccc3Cl)cc2)cc1	-219
CC1CCN(CCc2nc3cc(NC(=O)Nc4ccccc4)ccc3n2C)CC1	31*
SMILES	miR-122 inh
CCNC(=O)C[C@@H]1CC[C@@H]2[C@@H](COc3ccc(NC(=O)C4CCCCC4)cc3C(=O)N2C)O1	33*
COc1ccc(S(=O)(=O)Nc2ccc3c(c2)C(=O)N([C@H](C)CO)C[C@@H](C)[C@@H](CN(C)S(=O)(=O)c2ccc(C)cc2)O3)cc1	-100
C[C@@H]1CN([C@H](C)CO)C(=O)Cc2cc(NS(=O)(=O)c3ccc(Cl)cc3)ccc2O[C@@H]1CN(C)C(=O)Nc1ccc(C(F)(F)F)cc1	-103
CCCn1c(CC)nc([N+](=O)[O-])c1S(=O)(=O)c1ccccc1	48*
C[C@H](CO)N1C[C@H](C)[C@@H](CN(C)C(=O)c2cccnc2)Oc2ncc(-c3ccc(C(=O)N(C)C)cc3)cc2C1=O	-5
COCC(=O)Nc1ccc2c(c1)OC[C@@H](C)N(C(C)=O)C[C@H](C)[C@H](OC)CN(C)C2=O	-4
C[C@H]1CN([C@@H](C)CO)C(=O)c2cc(-c3ccc(C#N)cc3)cnc2O[C@@H]1CN(C)CC1CCOCC1	0
Oc1ccc2ccccc2c1/C=N/Nc1nnc(-c2ncc[nH]2)c2ccccc12	61*
O=C(Nc1nc2ccc(S(=O)(=O)N3CCCC3)cc2s1)C1CCCCC1	-130
CC(C)CC#Cc1cnc2c(c1)C(=O)N([C@H](C)CO)C[C@H](C)[C@@H](CN(C)C(=O)Nc1cc(F)ccc1F)O2	10
C[C@@H]1CN([C@H](C)CO)C(=O)c2cc(C#CC3(O)CCCC3)cnc2O[C@H]1CN(C)C(=O)C1CCCCC1	-4
NC(=O)Cn1cc(/C=N\NS(=O)(=O)c2ccc(F)cc2)c2ccccc21	-135
Oc1ccccc1/C=N/Nc1nc2ccccc2o1	48*
COc1ccccc1-c1ccc2c(c1)O[C@@H](CN(C)S(=O)(=O)c1ccc(C)cc1)[C@@H](C)CN([C@@H](C)CO)S2(=O)=O	-13
COCC(=O)N(C)C[C@H]1Oc2cc(Br)ccc2S(=O)(=O)N([C@@H](C)CO)C[C@H]1C	7
C[C@@H]1CN([C@H](C)CO)S(=O)(=O)c2ccc(Br)cc2O[C@@H]1CN(C)C(=O)CC1CC1	-18
CCC(=O)N(C)C[C@@H]1Oc2cc(C#C[C@H](C)O)ccc2S(=O)(=O)N([C@H](C)CO)C[C@H]1C	4
C[C@@H]1CN([C@H](C)CO)S(=O)(=O)c2ccc(C#C[C@@H](C)O)cc2O[C@H]1CN(C)CC1CCOCC1	-36
CN1C(=O)c2cc(NC(=O)c3ccc(C(F)(F)F)cc3)ccc2OC[C@@H]2O[C@H](CC(=O)NCc3ccc4c(c3)OCO4)CC[C@@H]21	33*
C[C@H]1CN([C@@H](C)CO)S(=O)(=O)c2ccc(C#Cc3ccccc3)cc2O[C@H]1CN(C)S(=O)(=O)c1ccccc1F	4
COc1ccc(NC(=O)N(C)C[C@@H]2Oc3ncc(C4=CCCC4)cc3C(=O)N([C@@H](C)CO)C[C@H]2C)cc1	2
C[C@H](CO)N1C[C@H](C)[C@H](CN(C)Cc2ccc(C(=O)Nc3ccccc3N)cc2)Oc2ccc(NC(=O)C3CCCCC3)cc2CC1=O	-95
COc1cccc(C(=O)Nc2cc([N+](=O)[O-])ccc2N2CCN(C)CC2)c1	-292
Cc1cc(C(C)(C)CC(C)(C)C)ccc1OCCOCC[N+](C)(C)Cc1ccccc1	58*
COCC(=O)N(C)C[C@H]1Oc2cc(C#CC3CC3)ccc2S(=O)(=O)N([C@H](C)CO)C[C@@H]1C	-2
SMILES	miR-122 inh
COc1ccc(S(=O)(=O)Nc2cc(C)cc(C)n2)c2ccccc12	31*
COc1ccccc1S(=O)(=O)N(C)C[C@H]1Oc2cc(/C=C/c3ccccc3)ccc2S(=O)(=O)N([C@H](C)CO)C[C@@H]1C	-52
CCS(=O)(=O)Nc1ccc2c(c1)C(=O)N(C)C[C@@H](OC)[C@@H](C)CN[C@H](C)CO2	-1
CCC(=O)N1C[C@@H](C)[C@H](OC)CN(C)C(=O)c2ccc(NC(=O)C3CCCCC3)cc2OC[C@@H]1C	2
C[C@H]1CN([C@@H](C)CO)C(=O)c2cc(-c3cccc(C(=O)N(C)C)c3)cnc2O[C@H]1CN(C)S(=O)(=O)c1ccc(F)cc1	-4
CO[C@H]1CN(C)C(=O)c2ccc(NC(=O)Nc3ccc(Cl)cc3)cc2OC[C@@H](C)N(C)C[C@@H]1C	3
COc1ccc(C(=O)N2C[C@H]3[C@@H](c4ccccc42)[C@@H](CO)N3C(=O)c2ccc(F)cc2)cc1	-92
C[C@H]1CN([C@@H](C)CO)C(=O)c2cc(C#Cc3ccccc3)cnc2O[C@@H]1CN(C)C(=O)c1ccccn1	2
